# Experimental data taken from PubChem BioAssay (Tox21).
# “And” between values parts separate entries of the source, which are not always exact repeats. Identical values can stand only once. Results filed as inconclusive are left out. The source made the active and inactive calls. Calls come from the whole dose curve.
# Assay: qHTS assay to identify small molecule antagonists of the sonic hedgehog signaling (Shh) pathway (AID 1259369); note: nearly all actives have a fitted effect of over 45% in size
# Details: NIH/3T3 Gli1-Luc reporter, Shh antagonist, luminescence 24 h; series mostly up to 92.4 µM; activity change, negative = inhibition: at the top concentration
# From the text: U.S. Tox21 Program National Center for Advancing Translational Sciences [NCATS] NIH Chemical Genomics Center [NCGC] U.S. Environmental Protection Agency [EPA] National Institutes of Environmental Health Sciences [NIEHS] National Toxicology Program [NTP] U.S. Food and Drug Administration [FDA] Tox21 Assay Overview: The sonic hedgehog (Shh) pathway is essential for normal embryonic development. Dysregulation of the Shh pathway can cause severe developmental defects in organs. Therefore chemicals that interfere with the pathway are potential developmental toxicants. A cell line designated 3T3Gli1-Luc (DMB/OARSA/CFSAN/FDA, Laurel, MD), a NIH/3T3 derived clone containing stably integrated Gli1-Luc reporter is used to detect chemical interference of the Shh pathway, by changes in the expression of the firefly Luc gene under the control of the Gli1 transcriptional response element. This cell line was used to screen Tox21 libraries for identifying and prioritizing the potential developmental toxicants that interfere Shh pathway. Conditioned medium-stimulated mode was used to screen for chemicals inhibiting Shh signaling.
# Tox21 Assay Protocol Summary: 3T3 Gli1-Luc cells were dispensed at 2,000 per well in 5uL of culture medium into white solid bottom 1536-well plates (Greiner Bio-One, Monroe, NC) using a Multidrop Combi (Thermo Scientific, Waltham, MA) dispenser. The assay plates were incubated at 37 C and 5% CO2 for 4hr, and then 23nL of compounds dissolved in DMSO and positive control were transferred using a Pintool station (Wako, San Diego, CA). The compound transfer was followed by the addition of 1ul conditioned medium or assay buffer using two separate tips of Flying Reagent Dispenser (FRD, Aurora Discovery, San Diego, CA). The assay plates were incubated at 37C and 5% CO2 for 24hr. For luciferase read, 4uL of Amplite Luciferase reporter gene assay reagent (AAT Bioquest, Inc. Sunnyvale, CA) was added to each well of the assay plates using FRD and incubated at room temperature for 30min. The luminescence signal was measured using a ViewLux plate reader (Perkin Elmer, Shelton, CT).
# % is set by controls: 0 for no effect and ±100 for the full control effect; potency is the fitted concentration of half-maximal effect.
Compound,"activity change, negative = inhibition",Potency
[O]=[Zr],-1.43% (inactive),
CCCCCCCC/C=C\CCCCCCCC(=O)N(C)CC(=O)O,0% (inactive),
CCC1(c2cnc[nH]2)Cc2ccccc2C1,-17.7% [at 42.5 µM] (inactive),
COC(=O)[C@]1(C)CCC[C@@]2(C)[C@H]1CC=C1C=C(C(C)C)CC[C@@H]12,3.21% (inactive),
CC(C)c1ccc(O)c(C(C)C)c1,-29.3% (inactive),
CC1CCCCC1,16.5% (inactive),
CC(C)(c1cc(Br)c(OCCO)c(Br)c1)c1cc(Br)c(OCCO)c(Br)c1,,1.89 µM (active)
O=C[C@H](O)[C@H](O)[C@H](O)CO,15.8% (inactive),
CCN=c1cc2oc3cc(NCC)c(C)cc3c(-c3ccccc3C(=O)OCC)c-2cc1C,,1.08 µM (active) and 545 nM (active)
O=C1NCCN1CCN1CCC(c2cn(-c3ccc(F)cc3)c3ccc(Cl)cc23)CC1,,13.3 µM (active)
COC(=O)NCCC[Si](OC)(OC)OC,-18.6% (inactive),
C/C=C/CO,16.3% (inactive),
O=S(=O)(O)CCCN1CCOCC1,-6.38% (inactive),
CCCCCCS,19.3% (inactive),
CCOCN(C(=O)CS(=O)(=O)O)c1c(C)cccc1CC,1.08% (inactive),
CS(C)(=O)=O,2.11% (inactive),
C=CC/C=C/C/C=C/C/C=C/C,0.994% (inactive),
O=c1cccc[nH]1,-4.03% (inactive),
CCOC(=O)CC(C)O (stereo not given),1.41% (inactive),
CCCCCCOc1cc(C)c(O)c(C)c1C,,61.9 µM (active)

Compound,"activity change, negative = inhibition",Potency
CN1[C@@H]2CC[C@@H]1CC(OC(=O)C(CO)c1ccccc1)C2 (stereo not given in full),-17.5% [at 42.5 µM] (inactive),
CCCCN(C)C,29.7% (inactive),
C=CC(=O)OCCOCC(CC)(COCCOC(=O)C=C)COCCOC(=O)C=C,,5.67 µM (active)
CC(C)CCOCCC(C)C,7.72% (inactive),
C(=C/c1ccccc1)/c1ccccc1,0% (inactive),
C[C@]12CC[C@H]3C(=CCc4cc(O)ccc43)[C@@H]1CCC2=O,,21.7 µM (active)
CCOCOCC,11.5% (inactive),
CC=O,,0.0161 µM (active)
CC1CNCC(C)O1 (stereo not given),18.6% (inactive),
Oc1ccc(-c2ccccc2)c(Cl)c1,-7.57% (inactive),
C#CC(O)CCC (stereo not given),18.4% (inactive),
CCCCCCCC(OC)OC,18.1% [at 42.5 µM] (inactive),
NC(=O)c1ccccc1N,10.7% (inactive),
OCCCS,-0.345% (inactive),
Clc1nc2ccccc2s1,3.71% (inactive),
COc1ccc(-n2nc(CCC(=O)N(C)O)cc2-c2ccc(Cl)cc2)cc1,,8.41 µM (active)
CC(C)(C)CC(C)(C)c1ccccc1O,,27.4 µM (active)
C=CCCCCCCC=C,,30.7 µM (active)
CCC(=O)CC(C)CC (stereo not given),19.5% [at 0.349 µM] (inactive),
Nc1ccc2cc3ccc(N)cc3nc2c1,,inactive
